Test results reported in PubChem BioAssay (NCI).
This is part of a sample that, as a whole, favours compounds with a hit. Of some 83,000 tested, about 20% had one in any assay.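 Values shown are percent growth following 48 h exposure of cells in 96-well plates to a single concentration of compound; below 10 was considered active.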 A number with no mark means an inactive call. Activity calls are given as the source filed them.

Test system: A498 renal
Experiment: NCI-60 one-dose screen, 48 h (100 = growth as untreated, 0 = no growth, -100 = all killed)
Conditions: 10 µM

| SMILES | growth |
| --- | --- |
| CC(=O)[C@H]1CC[C@]2(C)[C@@H]1CC[C@@H]1[C@@]3(C)CC(CCC#N)(CCC#N)C(=O)C(C)(C)[C@@H]3CC[C@]12C | 88.9% |
| O=C1c2ccccc2C(=O)c2c1ccc(C(Br)Br)c2Cl | 108% |
| Clc1ccc(/C=C2\CCCC3C2=Nc2ccccc2NC3c2ccc(Cl)cc2)cc1 (centres undefined) | 67.2% |
| Cc1ccc(/C=C/C(=O)C(=O)/C=C/c2ccc(C)cc2)cc1 | 101% |
| CCn1c(SC/C(=N/O)c2ccccc2)nnc1-c1ccccc1 | 69.3% |
| Cc1cc(SCc2ccccc2)nc(N)n1 | 89.4% |
| COc1cc2cc(Oc3ccc(NC(=O)Nc4ccc(Cl)c(C(F)(F)F)c4)cc3)c(C)nc2cc1OC | 10.5% |
| C[n+]1c2ccccc2nc2ccccc21 | 60% |

Test system: CCRF-CEM leukemia
Experiment: as above
Conditions: 10 µM

| SMILES | growth |
| --- | --- |
| Cc1c2c(nn1C(=O)c1nn(-c3ccc(Cl)cc3)cc1O)-c1ccccc1CC2 | -7.92% (active) |
| COc1ccc(-c2onc(N)c2-c2cc(OC)c3c(c2)OCO3)cc1 | 14.5% |
| CN(C)c1ccc(/C=N/NC(=O)c2ccccc2Nc2cccc(C(F)(F)F)c2)cc1 | 53.4% |
| COc1cc(C2CC(c3ccccc3)=NN2C(C)=O)cc(OC)c1OC (centres undefined) | 34.5% |
| CC(C)N(CCOc1ccc(-c2nc3sccn3c2-c2ccnc(S(C)(=O)=O)n2)cc1)C(C)C | 76.4% |
| CCc1ccc(C2=NN(c3ccc(S(C)(=O)=O)cc3)C(=O)CC2)cc1 | 15.6% |
| Clc1ccc(/C=C2\CCCC3C2=Nc2ccccc2NC3c2ccc(Cl)cc2)cc1 (centres undefined) | 75.9% |
| CCn1c(SC/C(=N/O)c2ccccc2)nnc1-c1ccccc1 | 88.9% |
| Cc1cc(SCc2ccccc2)nc(N)n1 | 88.1% |
| COc1cc2cc(Oc3ccc(NC(=O)Nc4ccc(Cl)c(C(F)(F)F)c4)cc3)c(C)nc2cc1OC | -17.6% (active) |
| C[n+]1c2ccccc2nc2ccccc21 | -0.566% (active) |

Test system: MOLT-4 leukemia
Experiment: as above
Conditions: 10 µM

| SMILES | growth |
| --- | --- |
| CC(=O)OC/C=C(/C)C[P+](c1ccccc1)(c1ccccc1)c1ccccc1 | 78.2% |
| CCOC(=O)c1cc(C(=O)c2cc(OC)cc(OC)c2)n2ncc3ccccc3c12 | 29% |
| C=CCN(CC=C)C(=O)[C@H](CC)[C@@H]1CC[C@@H](C)[C@@H]([C@H](C)[C@@H](O)[C@@H](C)C(=O)[C@H](CC)C2O[C@]3(C=CC(=O)[C@]4(CC[C@@](C)([C@H]5CC[C@](O)(CC)[C@H](C)O5)O4)O3)[C@H](C)C[C@@H]2C)O1 (some centres undefined) | 28.8% |
| Cc1c2c(nn1C(=O)c1nn(-c3ccc(Cl)cc3)cc1O)-c1ccccc1CC2 | -1.46% (active) |
| O=C(CCn1cnc2c(cc(-c3ccccc3)n2-c2ccccc2)c1=O)Nc1ccc(F)cc1 | 85.5% |
| COc1ccc(-c2onc(N)c2-c2cc(OC)c3c(c2)OCO3)cc1 | 13.7% |
| CCCN(CCC)C(=O)[C@H](CC)[C@@H]1CC[C@@H](C)[C@@H]([C@H](C)[C@@H](O)[C@@H](C)C(=O)[C@H](CC)C2O[C@]3(C=C[C@@H](O)[C@]4(CC[C@@](C)([C@H]5CC[C@](O)(CC)[C@H](C)O5)O4)O3)[C@H](C)C[C@@H]2C)O1 (some centres undefined) | 15.3% |
| CCOC(=O)c1cc(C(=O)c2cc(OC)c(OC)c(OC)c2)n2c1ccc1c3cccnc3ccc12 | 31.4% |
| COc1cc(NC(=O)Nc2cnc(Nc3ccc(N4CCOCC4)cc3)nc2Oc2cccc(OC)c2)cc(OC)c1 | 61.3% |
| Fc1ccc2[nH]cc(-c3nc(-c4ccsc4)cs3)c2c1 | 78% |
| IC(I)I | 102% |
| Cc1ccc(-n2c(C)nn3c(=O)c4c5c(sc4nc23)CN(C)CC5)cc1 | 97.9% |
| CN(C)c1ccc(/C=N/NC(=O)c2ccccc2Nc2cccc(C(F)(F)F)c2)cc1 | 76.7% |
| N#CC1=C(N)Oc2cc(N)ccc2C1c1cccnc1 (centres undefined) | 89.6% |
| O=C(CCCCNC(=O)c1nc(-c2ccccc2)n(-c2ccccc2)n1)NO | 58.1% |
| COc1ccc(-c2cc(-c3ccc(OC)c(OC)c3)nc(SCCCC(=O)NO)n2)cc1 | 7.15% (active) |
| COc1cc(C2CC(c3ccccc3)=NN2C(C)=O)cc(OC)c1OC (centres undefined) | 29% |
| O=C(/C=C/C=C/c1c(C2CC2)nc2ccccc2c1-c1ccc(F)cc1)c1cccs1 | 8.46% (active) |
| CC(C)N(CCOc1ccc(-c2nc3sccn3c2-c2ccnc(S(C)(=O)=O)n2)cc1)C(C)C | 52.4% |
| O=C(Nc1nc(-c2ccccc2)nc2c1sc(=S)n2-c1ccccc1)C(F)(F)F | 77.2% |

| SMILES | growth |
| --- | --- |
| O=C(CSc1nnc(-c2ccc(Cl)cc2)o1)Nc1ccc(C(=O)/C=C/c2ccc(Cl)cc2)cc1 | 92.6% |
| C=CCn1c(SCC(=O)Nc2ccc(C(=O)/C=C/c3ccc(OC)cc3)cc2)nnc1-c1ccc(OC)c(OC)c1 | 49.7% |
| CN1CCN(CC(=O)Nc2cccc(-n3cc(-c4ccncc4)c(-c4ccc(Cl)c(O)c4)n3)c2)CC1 | 26.4% |
| CCc1ccc(C2=NN(c3ccc(S(C)(=O)=O)cc3)C(=O)CC2)cc1 | 15.3% |
| Cc1nn(-c2ccc(-c3ccc(OC(F)(F)F)cc3)cc2)c2nc(Cc3ccccc3)nc(N)c12 | 68.6% |
| Cn1c2ccccc2c2c3[nH][nH]c(=O)c3c3c4ccccc4[nH]c3c21 | 5.9% (active) |
| CC[C@H]1OC(=O)[C@H](C)[C@@H](O[C@H]2C[C@@](C)(OC)[C@@H](O)[C@H](C)O2)[C@H](C)[C@@H](O[C@@H]2O[C@H](C)C[C@H](N(C)C)[C@H]2O)[C@](C)(OC)C/C(C)=C2/O[C@@]1(C)C=C2C | 1.08% (active) |
| C=C(C)[C@@H]1CC[C@]2(COCCC#N)CC[C@]3(C)[C@H](CC[C@@H]4[C@@]5(C)Cc6c([nH]c7ccccc67)C(C)(C)[C@@H]5CC[C@]43C)[C@@H]12 | 86.1% |
| CC(=O)[C@H]1CC[C@]2(C)[C@@H]1CC[C@@H]1[C@@]3(C)CC(CCC#N)(CCC#N)C(=O)C(C)(C)[C@@H]3CC[C@]12C | 96.3% |
| O=C1c2ccccc2C(=O)c2c1ccc(C(Br)Br)c2Cl | -1.06% (active) |
| Clc1ccc(/C=C2\CCCC3C2=Nc2ccccc2NC3c2ccc(Cl)cc2)cc1 (centres undefined) | 65.8% |
| Cc1ccc(/C=C/C(=O)C(=O)/C=C/c2ccc(C)cc2)cc1 | 91.8% |
| O=C(Nc1ccccc1)Nc1ncnc2c1ncn2-c1ccccc1 | 94.1% |
| CCn1c(SC/C(=N/O)c2ccccc2)nnc1-c1ccccc1 | 94.8% |
| Cc1cc(SCc2ccccc2)nc(N)n1 | 98.5% |
| COc1cc2cc(Oc3ccc(NC(=O)Nc4ccc(Cl)c(C(F)(F)F)c4)cc3)c(C)nc2cc1OC | -27.9% (active) |
| CCCCCCCCCCCCCCCCCC[n+]1ccc2c(C)c3c(c(C)c2c1)c1cc(O)ccc1n3CC | 19% |
| CN1CCc2c(sc3nc4n(-c5ccc(Cl)cc5)cnn4c(=O)c23)C1 | 104% |
| CN1CCc2c(sc3nc4n(-c5ccc(Cl)cc5)c(=O)[nH]n4c(=O)c23)C1 | 99.1% |
| C[n+]1c2ccccc2nc2ccccc21 | 24.9% |
